# In the supplement of paper PMC6555819:
# Legend:
# Assay in all cases: PBM binding z-score (relative to random genomic background probes); higher = stronger binding; sequences stand for … in GC…GCGATTGACAGCGTAGAATGAAGG
# [1] = test system: FXR:RXRa (NR concentration 270 nM, RXRa partner concentration 90 nM)
# How it was run: (§1)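 Random background probes are the reference for binding z-scores. These scores derive from regression-normalized fluorescence on custom Agilent 4×180K protein-binding microarrays incubated 1 h with ligand-free nuclear receptor dimers. Binding was detected with antibodies against each partner (one per run).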
# [2] = test system: LXRa:RXRa (NR concentration 270 nM, RXRa partner concentration 90 nM)
# How it was run: as §1
# [3] = test system: LXRa homodimer (NR concentration 270 nM)
# How it was run: as §1
# [4] = test system: LXRb:RXRa (NR concentration 270 nM, RXRa partner concentration 90 nM)
# How it was run: as §1
# [5] = test system: LXRb homodimer (NR concentration 270 nM)
# How it was run: as §1
# [6] = test system: PPARa:RXRa (NR concentration 270 nM, RXRa partner concentration 90 nM)
# How it was run: as §1
# [7] = test system: PPARg:RXRa (NR concentration 180 nM, RXRa partner concentration 90 nM)
# How it was run: as §1
# [8] = test system: PPARg:RXRa 270nM:90nM, anti-RXR (NR concentration 270 nM, RXRa partner concentration 90 nM)
# How it was run: as §1
# [9] = test system: PPARg:RXRa 30nM:10nM, anti-RXR (NR concentration 30 nM, RXRa partner concentration 10 nM)
# How it was run: as §1
# [10] = test system: PPARg:RXRa 90nM:30nM, anti-RXR (NR concentration 90 nM, RXRa partner concentration 30 nM)
# How it was run: as §1
Sequence,PBM binding z-score [1],PBM binding z-score [2],PBM binding z-score [3],PBM binding z-score [4],PBM binding z-score [5],PBM binding z-score [6],PBM binding z-score [7],PBM binding z-score [8],PBM binding z-score [9],PBM binding z-score [10]
TTGAGTAGGTTAGGGGCATTCAGAATGGCGTCGA,0.794,0.55,0.331,1.42,1.36,1.84,1.34,2.8,1.58,2.25
TAGCCTATGTCATTCAGGGGCCAGTATAGAAAGC,-0.275,-0.326,-0.461,-0.0773,0.117,-0.00609,0.175,-0.205,-0.271,-0.159
CGAACCAGGTCATTGACAGGACAGTGAATAGTAA,5.53,3.65,0.747,2.7,0.324,4.37,4.46,4.07,0.956,2.96
ACTTTTAGTTGACTTAGGGCAACCGATACGACGC,0.918,0.796,0.546,0.578,1.38,0.361,0.9,0.521,0.607,0.54
CCTTACGGGTCACTGACAGGTTATAGCTTTTGGA,4.62,4.13,0.331,3.35,-0.0774,4.88,3.89,4.21,1.73,3.06
ACTAGCAGGCCAAGGGTCACTGAAGATTAGTCCG,3.07,2.89,0.0691,2.66,-0.585,4.73,8.44,7.62,6.5,8.43
CAAACTATGTCAAAGGTCAAAGTCGAGCCAACCA,6.52,6.3,5.11,5.79,2.93,7.19,11.9,10.2,10.4,11.8
GCTAGCAGGCCATTTGGGTCACTCCATGACGGGC,-0.16,-0.308,-0.39,-0.515,-0.772,0.964,0.542,0.345,-0.692,-0.372
CGTCCAAGGTCAGCATGTCAGTGAAAGCGACGTG,5.06,3.16,-0.309,2.27,-0.251,4.07,2.43,3.09,0.443,1.45
ACTAGCAGGCCACGTTTGGGTCACTCAAACAAAG,0.331,0.116,-0.479,0.601,-0.41,1.42,0.444,0.355,-0.448,-0.155
GCTGCTAGGTCAACTGATGGTCTGCTAAAGCTCG,3.83,2.66,-0.135,1.8,0.0375,3.45,2.31,2.78,0.103,1.81
CCTAGCAGGCCAATCTGGCTCACTCAAGGCTTGA,-0.716,-0.911,-0.459,-0.999,-0.737,-0.434,-0.54,-0.642,-0.916,-1.12
ATCTCTAGGTAACAAGTTCAGCGAAAGAGAGGAC,0.684,0.959,0.732,0.934,1.33,2.01,1.88,2.43,0.884,2.22
ATATGTAGGTTAAGGGTCATTCACGTTGGTTCGC,5.72,4.91,2.96,4.5,1.26,6.49,11.8,9.66,9.95,11.2
TCTAGTTGGTCACGGAGGTCACGCACGACGGGTA,3.96,4.14,2.94,3.75,0.74,4.54,4.03,4.7,3.7,4.38
ATCTCTAGGTAAAGTTCAGTGGAAGATCGATAGA,1.56,2.02,1.68,1.29,1.27,2.23,2.75,3.85,2.32,3.46
TCTCGGAGGACACGAAAGGTCAAAGCTCGACATC,4.46,5.45,6.31,4.92,0.987,4.72,2.15,3.75,2.79,3.33
CCGATTAGGTTATGGGGCATTCAGGCAACGGTGA,0.472,0.574,-0.0892,0.58,-0.609,1.58,2.14,3.35,1.63,2.83
AGTCAAAGTTCACTACGTAACGTAAGATTCAGCT,5.22,4.81,2.75,3.23,1.32,3.94,5.52,5.28,2.81,4.64
GCAGACAGGTGAAACGCAGGTACCTCAGGGTGGC,-0.505,-0.351,-1.08,-0.737,-1.1,0.616,0.419,-0.439,-0.666,-0.889
AGAACGATGGCAATGAGTTGATAGCACGGGTGGC,-0.517,-0.814,-0.366,-1.05,-0.645,-0.643,0.654,-0.25,-0.674,-0.599
TCTCGGAGAACACGAAGGTCAGAGCTTTCCAGAG,-0.456,0.775,-0.321,0.915,-0.994,1.59,0.33,1.41,2.09,1.74
ATCTCTAGGAAAAGTTCAGTGAAAGATCGATAGA,0.71,1.22,0.761,0.737,0.622,0.611,0.521,1.56,0.619,1.36
ATATGGAGGTTACATCCGGGTCATTCAGGCTATG,2.99,5.32,1.94,3.8,0.764,3.79,3.01,2.85,0.871,1.91
TCTAGTTGGTCAAAGGTCACACTCTCGAAATGCG,5.93,5.66,3.78,5.32,1.9,6.47,11.1,9.87,10.5,10.6
